{"source": "PubChem BioAssay AID2685", "about": "(National Center for Advancing Translational Sciences (NCATS), 2010)", "note": "Hit rate of the full screen: of about 320,000 compounds, about 2,100 (0.66%) were called active. Not shown: some 53% with an inconclusive outcome. Calls follow the shape of the dose curve; as a rule, active = well fitted inhibition curve with a large enough effect in the signal ratio, with a control signal flat (not every such curve was filed as active); inconclusive = small, poorly fitted or top-dose-only effect, or effect the other way, or a change in a side signal; inactive = flat fitted curve, though single readings scatter; the % refers to the signal ratio. Shown is part of a subset that was picked to be rich in actives. Potency is read from the fitted curve at half-maximal effect.", "data": [{"assay": "qHTS Assay for Lipid Storage Modulators in Drosophila S3 Cells;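 as to cell number change: cells counted by Cell Tracker Red CMTPX staining in the red channel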", "conditions": "BODIPY lipid droplet fluorescence, 18-24 h, cells fed with added oleic acid; cell number change: measured here: cell count max response; series mostly up to 46.1 µM", "summary_of_the_method": "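Laser-scanning cytometry quantifies lipid droplet accumulation (500–530 nm total intensity; droplet/cell object ratio) in oleic acid-fed (400 uM added) Drosophila S3 cells treated with a concentration series. 20 uM Triacsin C defined 100% inhibition.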", "units": {"cell number change": "%"}, "values": [{"compound": "COc1ccc(NC(=O)COC(=O)[C@@H]2CCCN2C(=O)c2cccs2)cc1", "Potency": "29.1 µM (active)", "cell number change": 7.9}, {"compound": "CN1/C(=C\\C=Nc2ccc3ccccc3c2)C(C)(C)c2ccccc21", "Potency": "inactive", "cell number change": 6.9}, {"compound": "CCC(C(=O)NC1CCCC1)N(Cc1ccccc1Cl)C(=O)c1snc(C(N)=O)c1N", "note": "(centres undefined)", "Potency": "0.58 µM (active)", "cell number change": -3.04}, {"compound": "CCC(C)N1C(=O)S/C(=C/c2ccc(N3CCOCC3)cc2C)C1=O", "note": "(centres undefined)", "Potency": "inactive", "cell number change": 12.1}, {"compound": "Cc1cccc(NC(=O)CSc2nc3ccccc3nc2N2CC(C)OC(C)C2)c1", "note": "(centres undefined)", "Potency": "inactive", "cell number change": 8.93}, {"compound": "CC1Cc2cc(S(=O)(=O)NCc3ccccc3)ccc2N1C(=O)C1CC1", "note": "(centres undefined)", "Potency": "inactive", "cell number change": -26.2}, {"compound": "O=C1NC(=O)C(CC(=O)N(Cc2ccco2)C2(C(=O)NC3CCCC3)CCCCC2)N1", "note": "(centres undefined)", "Potency": "inactive"}, {"compound": "Cc1c(N=Cc2cccnc2)c(=O)n(-c2ccccc2)n1C", "Potency": "inactive", "cell number change": 7.08}, {"compound": "COc1ccc(-c2c(=O)n(OCc3nc4ccccc4[nH]3)c3ccccc3[n+]2[O-])cc1", "Potency": "inactive", "cell number change": 2.91}, {"compound": "Cc1cc(C)c2[nH]c3nc(SCC(=O)O)nnc3c2c1", "Potency": "inactive", "cell number change": 15.4}, {"compound": "O=C(N/N=C/c1ccc([N+](=O)[O-])cc1)c1ccc2nc[nH]c2c1", "Potency": "inactive", "cell number change": -15.6}, {"compound": "CC(C)(C)c1cc(N2CCOCC2)n2ncc(-c3ccccc3)c2n1", "Potency": "inactive", "cell number change": -9.44}, {"compound": "COc1ccccc1N1CCN(C(=O)c2ccc(S(=O)(=O)N3CCCCCC3)cc2)CC1", "Potency": "inactive", "cell number change": -9.51}, {"compound": "Cc1nc(S(=O)(=O)N2CCN(C3c4ccccc4-c4ccccc43)CC2)cn1C", "Potency": "inactive", "cell number change": 19.2}, {"compound": "CC(Sc1ccccc1)C(=O)N1CCN(S(=O)(=O)c2cccc(Br)c2)CC1", "note": "(centres undefined)", "Potency": "inactive"}, {"compound": "CN(C)S(=O)(=O)c1cccc(C(=O)NCCNC(=O)c2cccc(S(=O)(=O)N(C)C)c2)c1", "Potency": "inactive", "cell number change": -23.4}, {"compound": "Cc1c(C)n(Cc2ccccc2)c2ncnc(NCCCO)c12", "Potency": "inactive", "cell number change": 13.8}, {"compound": "Cc1[nH]n(-c2ccccc2)c(=O)c1N=Nc1ccc(Cl)cc1", "Potency": "9.2 µM (active)", "cell number change": -10.2}, {"compound": "COc1ccc(CN(CC(=O)NC2CCCC2)C(=O)CCC(=O)Nc2nc(C)cs2)cc1", "Potency": "4.61 µM (active)", "cell number change": 2.99}, {"compound": "CN1CCN(c2ccccc2NC(=O)c2ccc(-c3ccccc3[N+](=O)[O-])o2)CC1", "Potency": "6.51 µM (active)", "cell number change": -10.4}, {"compound": "COc1ccc(NC(=O)COc2cccc(-n3cnnn3)c2)cc1", "Potency": "inactive", "cell number change": -3.85}, {"compound": "O=C(COC(=O)CCc1c[nH]c2ccccc12)Nc1cc([N+](=O)[O-])ccc1Cl", "Potency": "inactive", "cell number change": 17.2}, {"compound": "COc1ccc(S(=O)(=O)N2CCC(C(=O)NCc3cccc(OC)c3)CC2)cc1", "Potency": "inactive", "cell number change": 29.1}, {"compound": "Cc1ccnc2nc(C(=O)Nc3nccs3)nn12", "Potency": "inactive", "cell number change": -14.4}, {"compound": "COc1cccc(CNC(=O)C2CCN(S(=O)(=O)N3CCC4(CC3)OCCO4)CC2)c1", "Potency": "inactive", "cell number change": 8.33}, {"compound": "COCCN(C(=O)c1ccccc1)c1nc(-c2ccc(OC)cc2)cs1", "Potency": "inactive", "cell number change": -13.2}, {"compound": "O=C1c2ccccc2CN1Cc1ccccc1", "Potency": "inactive", "cell number change": 10.2}, {"compound": "CCOc1cc(C(c2c(C)[nH][nH]c2=O)c2c(C)[nH][nH]c2=O)ccc1OS(=O)(=O)c1ccccc1", "Potency": "29.1 µM (active)", "cell number change": -2.58}, {"compound": "COc1ccc(NC(=O)COC(=O)[C@@H]2CCCN2C(=O)c2cccs2)c(OC)c1", "Potency": "inactive", "cell number change": -0.232}, {"compound": "CCc1ccc(-c2cc(C)no2)cc1S(=O)(=O)Nc1ccccn1", "Potency": "inactive", "cell number change": -19.5}, {"compound": "COc1cccc(C2=NOC(C(=O)Nc3ccc4c(c3)OCO4)C2)c1", "note": "(centres undefined)", "Potency": "inactive", "cell number change": 7.67}, {"compound": "CC(=O)Nc1ccc(NC(=S)NC(=O)C2CCCC2)cc1", "Potency": "inactive", "cell number change": 16.2}, {"compound": "Cc1cccc(N(NC(=O)C(C)(C)O)C(=O)c2ccccc2)c1", "Potency": "inactive", "cell number change": 7.68}, {"compound": "O=C(CCN1C(=O)/C(=C/c2cccs2)SC1=S)Nc1cccc(C(=O)O)c1", "Potency": "0.164 µM (active)", "cell number change": -17.1}, {"compound": "C/C(=N/N=C1/NC(=O)CC(C(=O)Nc2ccccc2)S1)c1cccs1", "note": "(centres undefined)", "Potency": "inactive", "cell number change": 1.13}, {"compound": "COc1cccc(/C=C2\\Sc3ccc(C(=O)NCc4cccnc4)cc3N(C)C2=O)c1", "Potency": "inactive", "cell number change": -1.61}, {"compound": "CC(C)(C)CNC(=O)[C@]1(C)CCC[C@@]2(C)C3CC[C@@]4(C)C[C@]3(CCC21)CC4=O", "note": "(some centres undefined)", "Potency": "inactive", "cell number change": -13.8}, {"compound": "Cc1ccc(C(=O)N2CCN(Cc3ccccc3)CC2)o1", "Potency": "inactive", "cell number change": 15.9}, {"compound": "O=C(CSCc1ccc(F)cc1)Nc1ccc(F)cc1", "Potency": "inactive", "cell number change": 14.6}, {"compound": "CCOc1ncccc1-c1nc(-c2cccs2)no1", "Potency": "inactive", "cell number change": -0.414}, {"compound": "CCOC(=O)c1[nH]c(C)c(C(=O)NCCCN2CCOCC2)c1C", "Potency": "inactive", "cell number change": 18.3}, {"compound": "Cc1cc2c(cc1S(=O)(=O)N(C)c1ccccc1)NC(=O)CO2", "Potency": "inactive", "cell number change": -11.6}, {"compound": "c1ccc(-n2nnnc2CN2CCOCC2)cc1", "Potency": "inactive", "cell number change": -7}, {"compound": "CCCN(CC(=O)Nc1ccccc1C)C(=O)c1ccc(-c2ccc([N+](=O)[O-])cc2)o1", "Potency": "11.6 µM (active)"}, {"compound": "COc1cc(C(=O)N(Cc2ccc(C)o2)C2CCS(=O)(=O)C2)cc(OC)c1OC", "note": "(centres undefined)", "Potency": "inactive", "cell number change": -6.11}, {"compound": "CCC(C(=O)NC1CCCCC1)n1c2ccccc2c2nc(=O)cc(C)n21", "note": "(centres undefined)", "Potency": "inactive", "cell number change": 1.33}]}]}
